This passage reports outcome results from PubChem BioAssay (EPA / NIEHS).

Active and inactive are the calls of the source. The calls were made as follows: active = hit-call score of the fitted dose curve at least 0.9, where 1 is the maximum; inactive = score below 0.9.

This experiment in a line: APR_HepG2_NuclearSize_72hr: Apredica 72-hour HepG2 Assay for Nuclear Size (AID 2282925). To be noted: high-content imaging, actives raise or lower the signal. The method in brief:
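Nuclear size was read by high-content imaging of Hoechst 33342 stain after formaldehyde fixation. Compounds ran 72 h on HepG2 at 0.39 to 200 uM, with final DMSO 0.5% v/v. Curves fitted both directions relative to DMSO control.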
Consider `O=C(N[C@@H](Cc1ccccc1)[C@@H](O)C(=O)N1C[C@@H](O)[C@@H](O)C1)c1cc2cc(Cl)ccc2[nH]1`, for which the molecule was called inactive.

As to `CCCCCCCCCCCCCCCC`, the molecule was called inactive.

`Cc1ccc(C)c(C)c1`: the outcome was inactive.

For the molecule `C=CCOC(=O)c1ccccc1C(=O)OCC=C`, the call was inactive.

As for `CCCCCCCCCCC`, the result was inactive.

Consider `COc1cc(-c2nc(NC(=O)c3cc4cc(C)cc(C)c4n3CC(=O)O)sc2CCC2CCCCC2)c(OC)cc1Cl`, for which the molecule was called inactive.

With `Cc1cc(NC(=O)C(=O)O)cc(C)c1Oc1ccc(O)c2c1CCC2`, the molecule was called inactive.

Take `O=C(OCCCCCOC(=O)c1ccccc1)c1ccccc1`: the molecule was called inactive.

With `COC(=O)c1ccc(O)cc1`, the outcome was inactive.

Regarding `CCCCCCCC=O`, the outcome was inactive.

For the molecule `CCCCC(CC)COC(=O)CC(C(=O)OCC(CC)CCCC)S(=O)(=O)O` (stereo unspecified), the call was inactive.

On to `C[Si]1(C)O[Si](C)(C)O[Si](C)(C)O[Si](C)(C)O1`, for which the call was inactive.

`C=CCc1ccc(O)c(OC)c1`: the molecule was classed as inactive.

In the case of `NS(=O)(=O)c1cc2c(cc1Cl)NCNS2(=O)=O`, the molecule was classed as inactive.

On to `COc1cc(/C=C/C(=O)CC(=O)/C=C/c2ccc(O)c(OC)c2)ccc1O`, for which the molecule was called inactive.

With `CCOC(=O)CCC(=O)OCC`, the call was inactive.

For `CC(CO)OC(C)CO` (stereo unspecified) (tested in a mixture with another compound), the molecule was called inactive.

On to `O=C(O)CCCCC(=O)O`, for which the result was inactive.

For `Cc1cc(=O)[nH]c(=S)[nH]1`, the molecule was called inactive.

Regarding `Cc1nc(-c2ccc3c(c2)CCN(CCC2CCC(NC(=O)/C=C/c4ccc(F)cc4)CC2)CC3)no1` (stereo unspecified), the molecule was called inactive.

`Oc1ccc2c(c1)OC[C@@H](N1CCC(O)(c3ccc(F)cc3)CC1)[C@H]2O`: the molecule was called inactive.
